TRHR PAM: TRH receptor (human) allosteric enhancement. P34981. TRHR cells, fluo-8 calcium fluorescence, EC20 TRH enhancement. enhancement, % at 2 µM. 0.66% of 360,000 active. AID 493056; in the data active means enhancement above about 30%; further: 0% is about no effect
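TRHR-expressing cells loaded with fluo-8 calcium dye were read kinetically (ex 480/em 530) during compound addition, then stimulated with an EC20 of TRH (10 nM final). Enhancement of the Gq-mediated intracellular calcium response was scored.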
D1 potentiator: enhances dopamine response at the human D1 receptor. AID 504651. P21728. HEK293 TREx D1 cells, calcium flux, dopamine EC20 potentiation. potentiation, % at 10 µM. 0.036% of 360,000 active; in the data active means potentiation above about 30%; further: 0% is about no effect
Target sequence (P21728 whole entry, looked up): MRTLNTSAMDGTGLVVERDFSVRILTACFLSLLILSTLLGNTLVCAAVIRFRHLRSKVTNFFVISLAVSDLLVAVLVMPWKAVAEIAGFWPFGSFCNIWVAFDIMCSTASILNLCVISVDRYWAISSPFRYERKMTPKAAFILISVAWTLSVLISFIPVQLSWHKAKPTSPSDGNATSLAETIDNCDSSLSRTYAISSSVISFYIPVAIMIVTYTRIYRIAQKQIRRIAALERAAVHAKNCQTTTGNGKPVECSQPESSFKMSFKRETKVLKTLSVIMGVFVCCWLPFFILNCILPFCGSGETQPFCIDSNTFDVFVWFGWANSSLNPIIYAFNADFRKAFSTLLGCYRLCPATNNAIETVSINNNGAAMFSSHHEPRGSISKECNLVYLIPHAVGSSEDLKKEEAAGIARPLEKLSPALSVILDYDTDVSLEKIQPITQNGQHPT
D1 agonist: human D1 receptor agonism; activation, % at 2 µM; P21728; 1% of 360,000 active; AID 504660; HEK293 T-REx D1 cells, calcium flux, agonist mode; further: 0% is about no effect
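Tetracycline-induced HEK293 TREx D1 cells, force-coupled to calcium signalling, were dye-loaded with a no-wash calcium kit. Compound was pin-added after a 10 s baseline. Fluorescence was read kinetically at 1 cycle/s for 180 s, with calcium rises flagged as agonism.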
TRHR ag: agonists of human TRH receptor | TRHR cells, calcium flux fluo-8, FDSS agonist mode | activation, % at 2 µM | 0.18% of 360,000 active; further: 0% is about no effect
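Read-out: compound-evoked intracellular calcium rise in TRHR cells, fluo-8 dye, kinetic FDSS fluorescence at 1 s/cycle following a 10-cycle baseline. Cells cultured overnight before dye loading (30 min–1.5 h, RT).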
D1 antagonist: human D1 dopamine receptor antagonism | HEK293 TREx D1 cells, calcium flux, dopamine EC80; hits give low values | 3.2% of 360,000 active | P21728 | activity change, negative = inhibition, % at 10 µM | AID 504652; in the data active means activity change below about -30%; further: on the % scale 0 is the no-effect control and ±100 the full control effect
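Using tetracycline-induced force-coupled D1 Hek293 cells and a calcium dye, signals were followed for 180 s after compound, then for 180 s after EC80 dopamine, to detect inhibitors.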
Numbers without * were called inactive; · = not tested or not shown; ! = not active in a repeat. In the library only some 4.7% were active in any assay of this set; here they are far more common. Unless noted, no stated cut-off is given here; in the data, active means activation above about 30%; inactive means the rest.

SMILES	TRHR PAM	D1 potentiator	D1 agonist	TRHR ag	D1 antagonist
O=C(O)[C@@H]1CSC2(CCSC2)N1 (some centres not stated)	3	6	3	1	-10
CC1CC(C)CN(CCOc2cccc(Cl)c2Cl)C1 (configuration not stated)	-2	-5	6	0	-35*
O=S(=O)(Cc1ccccc1)N1CCN(c2ncccn2)CC1	6	-7	4	0	-51*
CCc1nnc2c3ccccc3nc(Nc3ccc(C(C)=O)cc3)n12	10	-3	2	-1	10
CCOC(=O)C1CCN(c2ccc(C(N)=O)cc2[N+](=O)[O-])CC1	12	-4	11	0	-33*
COc1ccc(Br)cc1CNC(=O)C1CCCN(S(=O)(=O)N2CC(C)CC(C)C2)C1 (configuration not stated)	-9	-4	4	1	-33*
Cc1ccc(CNC(=O)c2oc3ccc(S(=O)(=O)N4CCCC(C)C4)cc3c2C)cc1 (configuration not stated)	1	-1	2	1	-5
CCC(C)[C@H](NC(=O)N1CC(=O)Nc2ccccc21)C(=O)N1CCC[C@H]1C(=O)O (some centres not stated)	-1	-3	2	0	-6
Cc1ccc(S(=O)(=O)Nc2c(C)n(C)n(-c3ccccc3)c2=O)cc1C(=O)NCc1ccccn1	4	-5	0	-2	-34*
COCCCn1c(SC(C)C(=O)Nc2c(C)n(C)n(-c3ccccc3)c2=O)n[nH]c1=O (configuration not stated)	1	0	1	0	7
N#C/C(=C/c1ccco1)C(N)=S	-5	6	11	-1	-5
Cc1oc2ccc(O)c(CN3CCN(C)CC3)c2c1C(=O)Nc1cccc(C(F)(F)F)c1	0	4	62*	4	-46*
CCCCN(C)CCNC(=O)C1CCN(c2nc3ccc(CC)cc3s2)CC1	7	1	65*	3	-55*
CCCCN(C(=O)c1cc(Cl)nc2ccccc12)c1c(N)n(CCCC)c(=O)[nH]c1=O	-3	-2	1	0	-15
Cc1nc(-c2ccccc2)sc1CCNC(=O)c1ccco1	-5	-4	0	0	12
CCC1CCCCN1C(=O)CN1C(=O)c2ccccc2S1(=O)=O (configuration not stated)	-4	-1	3	1	-5
Cc1cc(C(=O)N2CCCC(C(=O)c3ccc(Cl)cc3C)C2)no1 (configuration not stated)	15	7	1	-1	-35*
COC(=O)CSC1=NS(=O)(=O)c2ccccc21	39*	-4	3	2	-5
CC(=O)Nc1ccc(/C=N/N2C(=O)NC(C)(c3ccc(OC(F)F)cc3)C2=O)cc1 (configuration not stated)	-8	-12	96*	8	-50*
CCOc1ccc(-n2c(SCC(=O)c3ccccc3)nc3c([nH]c4ccccc43)c2=O)cc1	2	2	1	0	10
CCNC(=S)NNC(=O)c1cc(-c2ccccc2C)nc2ccccc12	-7	5	1	-1	-11
Cc1ccc(-n2ncc(C(=O)Nc3ccc(Cl)cc3)c2C2CCNCC2)cc1C	7	3	2	2	-44*
CN(C)CCNC(=O)c1sc2nc(-c3ccccc3)cc(C(F)(F)F)c2c1N	4	-4	37*	12	3
COc1ccccc1NC(=O)COC(=O)CCn1c(C)csc1=O	0	-8	0	0	-33*
COc1ccc(N2CCN(C(=O)CSc3nnc(NC(=O)C4CCC4)s3)CC2)cc1	-2	-4	2	1	-32*
SMILES	TRHR PAM	D1 potentiator	D1 agonist	TRHR ag	D1 antagonist
COc1ccc(NC(=O)c2c(NC(=O)C(F)(F)F)sc3c2CCCCC3)cc1	-6	-2	59*	5	-36*
COc1ccc(CNC(=O)c2ccc(NC(=O)N3CCCCc4ccccc43)cc2)c(OC)c1	5	-2	3	1	-4
Fc1ccc(Nc2nc(N3CCOCC3)c3ccccc3n2)cc1	7	-11	3	0	0
Cc1cc(C(=O)N/N=C/c2ccccn2)n[nH]1	-1	-6	1	0	-48*
N#CC(c1ccc(Cl)cc1)c1ccc2c(C(F)(F)F)cc(C(F)(F)F)nc2n1 (configuration not stated)	6	32*	4	0	11
COc1cccc(NC(=O)c2nnn(Cc3ccc(OC)c(Br)c3)c2N)c1	0	-2	5	0	-73*
CN(C)/C=C/C(=O)c1cccc(Cl)c1	8	1	6	-1	12
Cc1ccc(C(C)C)cc1NC(=O)Nc1ccc([N+](=O)[O-])cc1	-7	-14	17	3	-49*
COc1ccc(-c2cnc(OC(C)(C)C)nc2OC(C)(C)C)cc1OC	-2	-1	2	0	·
Nc1ccc2nc(-c3ccccc3)[nH]c2c1	1	0	3	0	-6
O=C(CSc1nc(-c2ccc(F)cc2)cc(C(F)(F)F)n1)NCc1ccccc1	-5	-1	7	-1	-5
Cc1ccc(-n2c(=O)c3ccccc3n(CC(=O)Nc3cccc(C(F)(F)F)c3)c2=O)cc1	0	1	7	4	6
CCOc1ccc(-c2c(C(=O)N/N=C/c3ccco3)nnn2-c2nonc2N)cc1	6	-5	29	-1	25
Cc1ccccc1-c1nc(CS(=O)(=O)CC(=O)NCCc2ccccc2)c(C)o1	-1	-4	31*!	-1	-31*!
COc1ccc(/C=C(/C(=O)c2cccs2)N2C=CC=CC2=C(C#N)C#N)cc1	-1	-7	1	1	-24
Cc1nc2ccccn2c1C(=O)NNS(=O)(=O)c1ccc(Cl)cc1	33*	-1	13	-1	-15
COc1ccc(-c2nnc(SCC(=O)Oc3cc(C)ccc3C)o2)cc1	-3	-1	-1	0	10
O=c1c2cc3c(cc2nc2sc(Nc4ccccc4)nn12)OCO3	2	2	2	0	-6
Cn1cc(Br)c(-c2cccc(NC(=O)CCC(=O)O)c2)n1	-5	-4	1	0	-37*
COc1ccc(CNC(=O)c2cc3sccc3n2C)cc1	5	-1	0	0	-52*
COCCCN1CN=C(NS(=O)(=O)c2ccc(NC(C)=O)cc2)NC1	4	-2	1	-3	3
CCC(=O)NC(c1ccc(C)s1)c1cc(Cl)c2cccnc2c1O (configuration not stated)	4	-7	10	1	-58*
CCOC(=O)Cc1ccc(NC(=O)N2CCc3c(sc4c3CCCC4)C2c2ccc(F)cc2)cc1 (configuration not stated)	4	-1	1	1	-6
CCOC(=O)Cn1cnc2c(cnn2-c2ccc(Cl)cc2)c1=O	13	-11	15	0	-49*

Compound activity (PubChem BioAssay)
